About 360 (0.41%) of roughly 87,000 compounds were called active. Cut-off read from the data, not from the text of the source: active = cytotoxicity above about 50%; inactive = the rest. Only a selection was taken, and actives are over-represented in it overall.
Assay: HT1080 cell viability loss – fluorescence readout (AID 620);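 note: cells exposed to compound overnight then 4 h with Alamar Blue; 0% = vehicle DMSO and 100% = killing control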
Conditions: at 10 µM, hits give high values

Row | SMILES | cytotoxicity
1 | O=C(Nc1cccnc1)c1cc(-c2ccccc2)on1 | 8.8% (inactive)
2 | Cc1c(C(=O)OCc2ccccc2)[nH]c2c1C(=O)CC(c1ccco1)C2 (centres undefined) | 67.8% (active)
3 | Cc1ccsc1C1NC(=O)c2ccccc2N1 (centres undefined) | 7.3% (inactive)
4 | CSc1nnc(-c2ccc(S(=O)(=O)N3CCOCC3)cc2)n1CC1CCCO1 (centres undefined) | 0.1% (inactive)
5 | Cc1sc2ncnc(NCC3CCCO3)c2c1C (centres undefined) | -6.6% (inactive)
6 | O=c1[nH]c(=O)n([C@H]2C[C@H](O)[C@@H](CO)O2)cc1F | 58.1% (active)
7 | CC(C)NC(=O)c1ccccc1-c1nc(-c2ccccc2Cl)no1 | 50.9% (active)
8 | Cc1nn2c(-c3ccc(Cl)cc3Cl)nnc2s1 | 7.1% (inactive)
9 | O=C1C2CCCN2C(c2cccc(F)c2)N1c1cccc(Cl)c1 (centres undefined) | 8.3% (inactive)
10 | CCCC1=Nc2cc(C(=O)NCCCOC(C)C)ccc2Sc2ccccc21 | 6.2% (inactive)
11 | COc1ccc2c(Cl)c(-c3nnc4n3CCCCC4)sc2c1 | -8.8% (inactive)
12 | CC(C)CC(NC(=O)C1CCC(C)CC1)C(=O)NCc1ccccn1 (centres undefined) | 23.1% (inactive)
13 | COc1ccccc1NS(=O)(=O)c1cccs1 | 8.9% (inactive)
14 | CCn1ncc(C2=NOC(C(=O)NCc3ccccc3)C2)c1C (centres undefined) | 53.9% (active)
15 | COc1ccc(C2=NOC(C(=O)NCc3ccco3)C2)cc1OC (centres undefined) | 46.5% (inactive)
16 | C=CCNC(=O)C12CC3(C)CC(C)(CC(C)(C3)C1)C2 | -24.6% (inactive)
17 | Cc1ccnc(NS(=O)(=O)c2ccc(Oc3ccccc3)cc2)c1 | 7.3% (inactive)
18 | Cc1oc2c(c1C(=O)Nc1cccc(C(=O)O)c1)CCCC2 | 9.3% (inactive)
19 | COc1cc(C2C(C#N)=C(N)Oc3cc(N(C)C)ccc32)cc2c1OCO2 (centres undefined) | 63.3% (active)
20 | COc1ccccc1C1CC(=O)Nc2cc3c(cc21)OCCO3 (centres undefined) | 52.2% (active)
21 | CCCOCCOC(=O)c1[nH]c2c(c1C)C(=O)CC(c1cc(OC)ccc1OC)C2 (centres undefined) | 1.3% (inactive)
22 | CCOc1ccccc1NC(=O)N1CCC(c2nc3ccccc3[nH]2)CC1 | 2.8% (inactive)
23 | Cc1cc(C(=O)CSc2nnc(-c3ccccc3F)o2)c(C)n1Cc1cccs1 | -6.5% (inactive)
24 | Cc1ccc(C2C(C(=O)O)c3ccccc3C(=O)N2C)o1 (centres undefined) | 3.3% (inactive)
25 | CCOc1ccccc1NS(=O)(=O)c1ccc(Br)s1 | 20.7% (inactive)

Row | SMILES | cytotoxicity
26 | CC(=O)N1c2ccccc2N(Cc2ccc(C)cc2C)C(=O)C1(C)C | 52.2% (active)
27 | CC(=O)Nc1ccc(S(=O)(=O)N2CCCc3ccccc32)cc1 | 23.1% (inactive)
28 | CCOc1ccc(NC(=O)N2CCC(NC(=O)c3ccco3)CC2)cc1 | 4.5% (inactive)
29 | Cc1cc(NCCCn2ccnc2)n2ncc(-c3ccccc3)c2n1 | -5.3% (inactive)
30 | Fc1ccc(-c2nnc(CN3CCN(c4ncc(C(F)(F)F)cc4Cl)CC3)o2)cc1 | -2.5% (inactive)
31 | Cc1ccccc1NS(=O)(=O)c1ccc(F)cc1 | 6.2% (inactive)
32 | Nc1c(C(=O)NCc2ccc(F)cc2)c2nc3ccccc3nc2n1CCCN1CCOCC1 | 0.2% (inactive)
33 | CCCCCCCCCCCCCCCC(O)C(N)CO (centres undefined) | 58.2% (active)
34 | CC(C)(C)NC(=O)Cn1nnnc1-c1nonc1N | 0.2% (inactive)
35 | COc1cccc(-c2ccc(=O)n(CC(=O)NCCN3CCOCC3)n2)c1 | -0.6% (inactive)
36 | CCn1ncc(Br)c1C(=O)Nc1ccc(F)cc1F | 2.8% (inactive)
37 | O=c1c2ccccc2c(C=NC2CCS(=O)(=O)C2)c(O)n1-c1ccccc1 (centres undefined) | -6.8% (inactive)
38 | O=C(O)CSCCc1ccccn1 | 8.2% (inactive)
39 | CC(C)COc1ccc(CNC(=S)N/N=C/c2ccc([N+](=O)[O-])cc2)cc1 | -12.7% (inactive)
40 | Cc1cc(=O)oc2cc(OCC3CC(c4ccccc4)=NO3)ccc12 (centres undefined) | 8.1% (inactive)
41 | CCCCN1Cc2cc(C(=O)c3cc(F)ccc3O)cnc2NC1=O | -2.9% (inactive)
42 | O=C(Cc1ccc(F)cc1)NCCc1ccccc1 | -6.5% (inactive)
43 | COCCNC(=O)c1cc2c(=O)n3cccc(C)c3nc2n(Cc2ccncc2)c1=N | 17.6% (inactive)
44 | COCCOC(=O)c1[nH]c2c(c1C)C(=O)CC(c1cc(OC)ccc1OC)C2 (centres undefined) | -3.5% (inactive)
45 | Cn1c(=O)[nH]c(=O)c2c1nc1n2CCCS1 | 35.1% (inactive)
46 | O=C(O)c1n[nH]c2c1CCCC2 | -12.7% (inactive)
47 | COc1cccc(C(=O)Nc2ccc(F)cc2F)c1 | -7.7% (inactive)
48 | CCOC(=O)CSc1nc2c(c(=O)[nH]c(=O)n2C)n1C/C=C(/C)Cl | 12% (inactive)
49 | CC(=O)N=c1sc2ccccc2n1C | -2.3% (inactive)
50 | COc1cccc(N2CCN(c3ncnc4c3[nH]c3ccccc34)CC2C)c1 (centres undefined) | -3% (inactive)

Row | SMILES | cytotoxicity
51 | O=C(Nc1ccc2nc(-c3ccccc3)[nH]c2c1)c1cccs1 | 56.7% (active)
52 | N#Cc1cccc(Cn2nnc(-c3ccccc3)n2)c1 | 13.7% (inactive)
53 | CCOc1cc(N2CCOCC2)c(OCC)cc1NC(=O)CCS(=O)(=O)c1ccc(Cl)cc1 | 6.9% (inactive)
54 | COc1ccccc1Oc1ccc(S(=O)(=O)N2CCOCC2)cc1S(=O)(=O)N1CCOCC1 | -0.3% (inactive)
55 | O=C(O)CCc1ccc(-c2cccs2)n1CCC(=O)O | -6.8% (inactive)
56 | CC1/C(=N/O)CC(c2ccccc2)N(C)C1c1ccccc1 (centres undefined) | -0.2% (inactive)
57 | CCOC(=O)CSc1nc(-c2cccs2)nc2c1c(=O)n(C)c(=O)n2C | 1.5% (inactive)
58 | CC1=C/C(=N\OS(=O)(=O)c2ccccc2)C=CC1=O | 35.8% (inactive)
59 | CCCOC(=O)c1[nH]c2c(c1C)C(=O)CC(c1ccc(OC)c(OC)c1)C2 (centres undefined) | 7.2% (inactive)
60 | COc1ccccc1-c1cc(C(F)(F)F)nc(S(=O)(=O)CCCC(=O)N2CCCCC2C)n1 (centres undefined) | 18.6% (inactive)
61 | CCc1c(C)nc2ncnn2c1NCCc1ccc(OC)cc1 | 61.9% (active)
62 | COc1ccc(-c2cn3ccccc3n2)cc1OC | 14.9% (inactive)
63 | O=C(NCc1csc(-c2ccccc2)n1)c1ccco1 | -1.4% (inactive)
64 | CCOCCCNC(=O)c1ccc(OC)cc1 | -2.5% (inactive)
65 | O=C(Nc1cc(Cl)ccc1O)C1CCCO1 (centres undefined) | -2.4% (inactive)
66 | CCOC(=O)C1CCN(C(=O)CCCN2C(=O)c3ccccc3C2=O)CC1 | 5% (inactive)
67 | CCOc1ccc(NC(=O)CSc2nnc(C)n2CC2CCCO2)cc1 (centres undefined) | -2.7% (inactive)
68 | CCOC(=O)N1CCN(C(=O)c2cccn3c(=O)c4sccc4nc23)CC1 | -2.4% (inactive)
69 | CCC(C(=O)c1ccc(O)cc1)c1ccccc1 (centres undefined) | -4% (inactive)
70 | COCCn1nnnc1C(c1ccc2ncccc2c1)N1CCN(c2ccccc2F)CC1 (centres undefined) | -18.9% (inactive)
71 | COC(=O)C(NC(=O)c1ccco1)(Nc1nc(C2CC2)cs1)C(F)(F)F (centres undefined) | 1.9% (inactive)
72 | CCOC(=O)c1c(C)sc2c1N(C(=O)CN(CC)CC)c1cc(Cl)ccc1S2 | 6.5% (inactive)
73 | c1ccc(Nc2ccccn2)cc1 | -6.8% (inactive)
74 | CC(=O)Nc1ccccc1-c1nn[nH]n1 | -11.5% (inactive)
75 | CC(=O)N1CCc2cc(S(=O)(=O)NC(C(=O)Nc3nc(C)cs3)C(C)C)ccc21 (centres undefined) | 11.9% (inactive)

Row | SMILES | cytotoxicity
76 | CCSc1nnc(NC(=O)c2cccs2)s1 | -4.1% (inactive)
77 | OC1CCN(c2c3c(nc4cc(-c5ccc(F)cc5)nn24)CCC3)CC1 | -17.8% (inactive)
78 | CC1C(=O)CCN(C(C)C)C1C (centres undefined) | -13.7% (inactive)
79 | O=C(CSc1ncn[nH]1)Nc1ccccc1Sc1ccc(Cl)cc1 | 41.7% (inactive)
80 | CC1CCC(C(C)C)C(OCC(O)CN2CCOCC2)C1 (centres undefined) | 2.7% (inactive)
81 | CN1C(=O)CSc2ccc(NC(=O)N3CCc4ccccc43)cc21 | 64.2% (active)
82 | O=C(CCl)N(c1ccc(Cl)cc1)c1c[nH]c2ccccc12 | 100% (active)
83 | COc1ccc(Br)cc1/C(C)=N/NC1=NCCN1 | -8.6% (inactive)
84 | COC(=O)c1ccc(NC(=O)CSc2nc3cccnc3n2C)cc1 | -2.4% (inactive)
85 | COc1cc(C)c(C(C)C)cc1S(=O)(=O)n1cnc(C)c1 | 61.2% (active)
86 | CC(=O)N1C(=O)C2(C(C#N)=C(N)Oc3n[nH]c(-c4ccccn4)c32)c2ccccc21 (centres undefined) | 6.9% (inactive)
87 | COc1ccccc1-c1cc(C(=O)Nc2cccnc2)no1 | 58.1% (active)
88 | COc1ccccc1-n1cnc2cc(NCc3ccco3)ccc21 | 59.5% (active)
89 | COC(=O)c1ccc(OC(=O)c2ccc(OC)c(OC)c2)c(OC)c1 | -8% (inactive)
90 | CC1(C)Cc2nc3sc4c(=O)n(CC(=O)NCc5ccco5)cnc4c3cc2CO1 | 15.9% (inactive)
91 | CCCCNC(=O)c1cc2c(=O)n3cccc(C)c3nc2n(Cc2ccncc2)c1=N | 54.1% (active)
92 | COc1ccc(S(=O)(=O)N2N=C(C)Oc3ccccc3C2=O)cc1 | 60.3% (active)
93 | CC(=O)N1CCCc2cc(S(=O)(=O)N(CC(C)C)CC(C)C)ccc21 | -25.7% (inactive)
94 | Cc1ccc2c(c1)c1c3n2CCN(C(=O)Cn2c(-c4ccccc4)noc2=O)C3CCC1 (centres undefined) | 4.8% (inactive)
95 | COc1cc(NC(=O)c2nccnc2C(=O)O)cc(OC)c1 | -8% (inactive)
96 | COc1cc(C2C(C#N)=C(N)Oc3cc(O)ccc32)cc2c1OCO2 (centres undefined) | -6.6% (inactive)
97 | O=C(OCC#CCSc1nnc(-c2ccc([N+](=O)[O-])cc2)o1)c1cccs1 | -10.8% (inactive)
98 | COc1ccc2nc(NCCO)[nH]c2c1 | 3.7% (inactive)
99 | O=C(CSc1nnc(-c2cccs2)n1Cc1ccco1)Nc1ccc2c(c1)OCO2 | 1.2% (inactive)

Source: PubChem BioAssay AID620 (Sanford-Burnham Center for Chemical Genomics, 2007)
